# From PubChem BioAssay (EPA / NIEHS)
# Activity calls are given as the source filed them. The calls were made as follows: active = hit-call score of the fitted dose curve at least 0.9, where 1 is the maximum; inactive = score below 0.9.
# Read-out: Glutamate-cysteine ligase catalytic (GCLC), GCLC (gene 2729)
# Assay: LTEA_HepaRG_GCLC: Life Technologies and Expression Analysis (LTEA) Assay for Glutamate-cysteine ligase catalytic (GCLC) using HepaRG (AID 2283498)
# Conditions: mRNA level, 48 h; actives raise or lower the signal
# Description: LTEA_HepaRG is a cell based, multiplexed-readout assay that uses HepaRG, a human liver cell line, with measurements taken at 48 hours after chemical dosing on a 96-well plate.LTEA_HepaRG_GCLC is one of 102 assay component(s) measured in the LTEA HepaRG cell culture assay. It is a marker of Oxidative Stress.Data from the assay component LTEA_HepaRG_GCLC was analyzed into 1 endpoint. This assay endpoint, LTEA_HepaRG_GCLC, was analyzed with bidirectional fitting relative to DMSO as the negative control and baseline of activity. Using a type of inducible reporter, measures of mRNA induction for gain or loss-of-signal activity can be used to understand regulation of transcription factor activity. To generalize the intended target to other relatable targets, this assay endpoint is annotated to the ligase intended target family, where the subfamily is C-N ligase.
# A total of 1060 chemcials from the ToxCast library were tested in eight-point concentration-response experiments. Cell culture and cytotoxicity assays were conducted at Thermo Fisher Scientific's Custom Services facility (Madison, WI). A single lot of human HepaRG cells (Thermo Fisher Scientific, Frederick, MD) was used for the cell culture experiments. 96-well format collagen type I coated plates of human HepaRG cells were prepared using established methods. Briefly, cryopreserved HepaRG cells were thawed, plated at a density of approximately 100,000 cells/well in HepaRG Thaw, Plate, and General Purpose media (HPRG770, Thermo Fisher Scientific), and incubated for 48 hours. 0.5% DMSO was selected as vehicle control to balance the requisite need of DMSO in HepaRG cultures to maintain differentiation (for example, baseline metabolism, proportions of hepatocytes vs. cholangiocytes), while enabling further hepatic receptor pathway activation (for example, PXR and CAR) in response to chemical exposure. 48 hours after plating, the culture medium was replaced with HepaRG Serum-Free Incudtion Media. Cells were exposed to each test chemical in duplicate and maintained in CO2 incubators for another 48 hours. Chemical plates were thawed to room temperature and 200x concentrations of treatment groups were prepared. 8-point conentration-reponse curves were made with the highest exposure at 100 uM, followed by half-log dilutions, all in 0.5% DMSO. Each test plate contained variouse controls, induction positive controls (1mM phenobarbital), cytotoxicity positive controls ([…] aflatoxin B1), vehicle controls (0.5% DMSO), and total lysis controls (0.5% DMSO). Cell morphology images were taken using an Essen IncuCyte FLR automated microscope, with six 96-well plates imaged in about 24 minutes. Images were captured and exported and JPEG files. Spent culture media was transfered to black-well plates for the LDH assay, and remaining media was sorted at -80 C for later use. Cells were treated with RLT buffer and frozen until shipped for gene expression analysis. Total RNA was isolated from the cell suspension in 75 uL of Buffer RLT (Qiagen, Germantown, MD 20874) by Quintiles/Expression Analysis (Durham, NC) using a custom isolation procedure. Total RNA from each plate well was transferred to a preamplification plate. Fluidigm's 96.96 Dynamic ArrayTM (Fluidigm, Amsterdam, the Netherlands) technology was used for gene expression analyses by quantitative reverse transcription polymerase chain reaction (qRT-PCR, performed by Quintiles/Expression Analysis, Durham, NC)89. Standard TaqManTM Assays (Applied Biosystems/ThermoFisher Scientific, Foster City, CA) were used to assess the expression of 93 genes selected based on their selectivity and sensitivity to important hepatic receptors known to be modulated by environmental chemicals; importance in human hepatocyte functionality; and hepatotoxicity. […]
SMILES,outcome,AC50
CC(C)(OO)c1ccccc1,inactive,
O=C(O)C(Cl)(Cl)Cl,inactive,
ClCC(Cl)CCl,inactive,
CCC(C)(C)c1ccc(O)c(C(C)(C)CC)c1,inactive,
C[C@@H]1C[C@@H]([C@H](O)CC2CC(=O)NC(=O)C2)C(=O)[C@@H](C)C1,,33.3 µM (active)
C=CC(=O)OCCCCCC(C)C,inactive,
CC12CC1(C)C(=O)N(c1cc(Cl)cc(Cl)c1)C2=O (stereo not given),inactive,
Oc1cccc2cccnc12,inactive,
C=C(C)C(=O)[O][Sn]([CH2]CCC)([CH2]CCC)[CH2]CCC,,4.01 µM (active)
Cc1ccccc1N,inactive,
CC(C)(c1ccccc1)c1ccc(O)c(C(C)(C)c2ccccc2)c1,inactive,
CC(C)(C)c1cc(O)ccc1O,inactive,
CCCCCCCCc1ccc(O)cc1,inactive,
O=C(Nc1ccc2[nH]ccc2c1)c1cc2cc(F)ccc2n1Cc1cccc(F)c1,,23.6 µM (active)
COc1cc(-c2ccc(N)c(OC)c2)ccc1N,inactive,
C[C@]12CCC(=O)C[C@@H]1CC[C@@H]1[C@@H]2CC[C@]2(C)[C@@H](O)CC[C@@H]12,inactive,
CCOP(=S)(OCC)SCSP(=S)(OCC)OCC,,0.0663 µM (active)
O=C(O)C(F)(F)C(F)(F)C(F)(F)C(F)(F)C(F)(F)C(F)(F)F,inactive,
CCOP(=S)(OCC)Oc1nc(Cl)c(Cl)cc1Cl,inactive,
CC(=O)[O][Hg][c]1ccccc1,,23.1 µM (active)
CC(C)(C)CC(C)(C)c1ccc(O)cc1,inactive,
Cn1sc(Cl)cc1=O,inactive,
O=C(O)C(F)(F)C(F)(F)C(F)(F)C(F)(F)C(F)(F)C(F)(F)C(F)(F)C(F)(F)C(F)(F)C(F)(F)F,inactive,
O=C1C2(Cl)C3(Cl)C4(Cl)C(Cl)(Cl)C5(Cl)C3(Cl)C1(Cl)C5(Cl)C24Cl (stereo not given),,93.3 µM (active)
NC(=O)O,inactive,
CN(C)N=O,inactive,
O=c1[nH]c(=O)[nH]c(=O)[nH]1,inactive,
CCN1CCC2(CC1)COc1cc3c(cc12)N(C(=O)c1ccc(-c2ccc(-c4nnc(C)o4)cc2C)cc1)CC3,,25.4 µM (active)
ClC1(Cl)C2(Cl)C3(Cl)C4(Cl)C(Cl)(Cl)C5(Cl)C3(Cl)C1(Cl)C5(Cl)C24Cl (stereo not given),inactive,
CCC(=O)C(CC(C)N(C)C)(c1ccccc1)c1ccccc1 (stereo not given),inactive,
